According to the supplement of paper PMC3334620:
The full ranking holds about 33,000 sequences; the median of “E-score (-0.5 to 0.5)” is about -0.032, and the highest 2% start at about 0.36. The sample as a whole holds a higher share of the highest values than the screen did.

These sequences were tested against T1, Sko1 (UniProt Q02100) (assay: PBM E-score (8-mer binding enrichment) (E-score (-0.5 to 0.5)); higher = stronger / more preferred TF binding). Conditions: protein concentration: 200 nM; construct: GST-full length.
T1 sequence: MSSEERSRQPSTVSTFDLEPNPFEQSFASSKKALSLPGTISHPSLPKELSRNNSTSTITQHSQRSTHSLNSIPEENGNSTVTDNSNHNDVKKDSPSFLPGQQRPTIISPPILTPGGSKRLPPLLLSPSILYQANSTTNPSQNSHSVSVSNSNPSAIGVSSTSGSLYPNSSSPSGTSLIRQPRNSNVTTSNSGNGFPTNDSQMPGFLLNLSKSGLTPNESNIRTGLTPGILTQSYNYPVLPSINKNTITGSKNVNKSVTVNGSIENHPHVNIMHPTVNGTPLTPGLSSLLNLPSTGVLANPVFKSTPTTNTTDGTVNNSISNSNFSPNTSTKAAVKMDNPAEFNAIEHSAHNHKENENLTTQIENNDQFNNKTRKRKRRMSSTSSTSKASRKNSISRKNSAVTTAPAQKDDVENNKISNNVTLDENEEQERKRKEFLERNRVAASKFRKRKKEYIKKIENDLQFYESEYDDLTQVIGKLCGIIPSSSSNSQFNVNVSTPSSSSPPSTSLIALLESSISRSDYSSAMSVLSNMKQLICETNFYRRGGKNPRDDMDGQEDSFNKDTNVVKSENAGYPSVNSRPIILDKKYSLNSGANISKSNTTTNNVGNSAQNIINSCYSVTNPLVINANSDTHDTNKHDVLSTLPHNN
Outline: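 Using PURExpress in vitro transcription/translation, GST-tagged yeast transcription factors were made in full-length or DNA-binding-domain form. These were applied at about 100-200 nM to double-stranded universal all-10-mer Agilent arrays, and bound protein was detected with fluorescent anti-GST. Scans were normalised with masliner before the Universal PBM Analysis Suite assigned E-scores to ungapped eight-base words pooled with their reverse complements.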

Row | Sequence | PBM E-score
1 | GAGTAATA | 0.183
2 | CTCCGTAC | -0.153
3 | AAACTGAG | -0.159
4 | GGTGCGTA | 0.299
5 | TGGTCACA | 0.0263
6 | AAGCGTAA | 0.241
7 | ATCGCCAA | -0.119
8 | GCGATGAA | -0.0296
9 | ATTCGTCC | 0.119
10 | GAGTAAGA | 0.0882
11 | GTCGAGAA | 0.107
12 | ACTAGGGC | -0.211
13 | AGCGTCAA | 0.166
14 | ACGTGGTC | 0.364
15 | CCAATGGA | -0.215
16 | CCTACGCG | 0.117
17 | CAACAGTA | -0.0581
18 | CTTACGTC | 0.459
19 | AGGGCGAT | -0.0344
20 | AGTACGTG | 0.365
21 | ACGGAAAT | 0.226

Row | Sequence | PBM E-score
22 | GGCGTTAA | -0.0249
23 | CACTTCCA | 0.109
24 | AACTTACC | -0.0258
25 | GCGACGGA | -0.237
26 | GGCGGACC | -0.321
27 | CGAAGAAG | 0.0371
28 | CATACGCG | 0.246
29 | AGGATGTG | -0.206
30 | AGACGTGA | 0.312
31 | AGGTGGTG | -0.0259
32 | ACGTAGTC | 0.425
33 | ATGTTTTG | 0.109
34 | CCGTTTTC | 0.0601
35 | CTGATGTC | 0.173
36 | CTTCGTCA | 0.412
37 | AGTATTTC | 0.108
38 | AAACAGCT | -0.0726
39 | AAACGTTT | 0.275
40 | CCTTACCC | -0.149
41 | TACGCGTA | 0.387
42 | CAAGAAGA | -0.0303
